Results on 25 molecules are retold here after PubChem BioAssay AID504462 (Sanford-Burnham Center for Chemical Genomics, 2011).

Hit rate of the full screen: of about 340,000 compounds, about 1,700 (0.5%) were called active. Only a selection was taken, and actives are over-represented in it overall. Values without a mark were called inactive. Rule as the data show it: active = inhibition above about 40%; inactive = the rest.

This assay deals with Cysteine protease ATG4B (Homo sapiens) (UniProt Q9Y4P1). Kind of assay: blockers of ATG4B cysteine protease activity – biochemical, fluorescence, uHTS, primary screen (AID 504462). Conditions: ATG4B cleavage of LC3-PLA2, NBD-HPC fluorescence, 1 h; at 8.33 µM; active compounds read high.
Sequence of Cysteine protease ATG4B (Homo sapiens) (Q9Y4P1 whole entry, looked up): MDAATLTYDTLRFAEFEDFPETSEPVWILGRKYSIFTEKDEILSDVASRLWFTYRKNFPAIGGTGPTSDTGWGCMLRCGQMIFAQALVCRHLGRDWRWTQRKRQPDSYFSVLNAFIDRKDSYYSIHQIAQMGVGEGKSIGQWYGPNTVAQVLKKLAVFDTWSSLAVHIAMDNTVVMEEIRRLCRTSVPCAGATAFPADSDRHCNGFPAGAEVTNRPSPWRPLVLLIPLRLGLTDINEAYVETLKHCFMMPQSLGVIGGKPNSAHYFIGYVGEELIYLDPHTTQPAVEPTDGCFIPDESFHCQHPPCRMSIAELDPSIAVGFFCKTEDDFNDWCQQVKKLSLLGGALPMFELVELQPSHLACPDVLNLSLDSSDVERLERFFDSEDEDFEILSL
Take `CCc1ccc(C(CNc2nc(C(F)(F)F)nc3ccccc23)N(C)C)cc1` (stereo not given): the inhibition is 19.9%.
The result for `Cc1cc(C)nc(SCc2ccccc2C#N)n1` reads 4.39%.
For `COc1ccc(/C=N/n2nnnc2N)cc1OC` the value was 4.77%; for `CC(=O)c1c(C)n(-c2ccc(C)cc2)c2ccc(O)cc12`, -0.19%.
For `COc1cccc(-c2coc3cc4oc(=O)c(CC(=O)O)c(C)c4cc23)c1` the value was 2.29%.
Turning to `COc1ccc2c(c1)CCc1c(C(=O)N3CCc4ccccc4C3)noc1-2`, the inhibition is 55.6% (active).
The result for `CN(C)C(=O)c1ccc(NC(=O)COC(=O)c2cc3c(s2)CCCCC3)cc1` reads -5.46%; that for `Cn1cc[n+](C)c1COc1ccc(C=O)cc1`, 6.27%.
With `CSC1=NCCN1C(=O)Cc1cccc2ccccc12`, the inhibition was -4.14%.
As for `CCN=C1S/C(=C\c2cc(Br)ccc2OCC(=O)OCC)C(=O)N1CC`, the inhibition is -7.54%.
For `CCOC(=O)c1[nH]c2ccccc2c1N=C(C)N(CC)CC` the value was -9.79%; for `COc1ccc(/C=C2/SC(=O)N(CCCCCC(=O)Nc3ccccc3C(=O)O)C2=S)cc1`, 55.6% (active).
For `O=C(Nc1ccccc1Cc1ccccc1)c1ccc2c(c1)SC1=NS(=O)(=O)CCN12` the value was -8.36%; for `O=C(c1ccncc1)N1CCN(S(=O)(=O)c2cccc([N+](=O)[O-])c2)CC1`, -1.28%; for `N#Cc1ccc(Oc2cc(C(F)(F)F)nc(-c3ccccn3)n2)cc1`, -10.2%.
For `CC(=O)c1c(C)[nH]c(C(=O)NCCCN2CCCC2)c1C` the value was -3.1%.
Consider `COc1ccc(OCCNC(=O)c2cc(C3CC3)nc3c2cnn3C(C)C)cc1`, for which the inhibition was -0.45%.
The result for `O=C(c1ccc(OC2CCN(C(=O)c3cccnc3)CC2)cc1)N1CCCCCC1` reads 19.9%; that for `CN(CC(=O)NCc1ccc(Cl)cc1)S(=O)(=O)c1cccs1`, -5.56%; that for `Cc1cccc(C(=O)N2CCc3c([nH]c4ccccc34)C2CC(C)C)n1` (stereo not given), -9.03%.
The result for `CC1=C/C(=N\S(=O)(=O)c2ccccc2)C(C(C)C)=CC1=O` reads 66% (active); that for `COc1ccc(Br)cc1/C=N/Nc1ccc(S(=O)(=O)Nc2ccccc2C(=O)O)cc1[N+](=O)[O-]`, 12.8%.
With `CC(=O)Nc1ccc(C(=O)Nc2nc(-c3cc(C)n(Cc4ccccc4)c3C)cs2)cc1`, the inhibition was 43.1% (active).
The result for `Cc1ccc(OCCOc2cccc(/C=N/NC(N)=O)c2)cc1` reads -2.28%.
For `O=C(NCCS(=O)(=O)N1CCN(c2ccccc2F)CC1)c1ccc(Br)o1` the value was -9.9%.

The term inhibition denotes the relative decrease from the control value, in per cent.
